Results taken from ChEMBL document CHEMBL3988442, “University of Dundee, Small-Polar-MMV Screening Library” (2021).

These molecules were tested against T1, Aspartate--tRNA(Asp/Asn) ligase (Mycobacterium tuberculosis (strain ATCC 25618 / H37Rv)) (UniProt P9WFW3) (assay: Assay for Asp RNA synthetase-1 from Mycobacterium tuberculosis). Settings: 30 µM.
T1 sequence (whole entry): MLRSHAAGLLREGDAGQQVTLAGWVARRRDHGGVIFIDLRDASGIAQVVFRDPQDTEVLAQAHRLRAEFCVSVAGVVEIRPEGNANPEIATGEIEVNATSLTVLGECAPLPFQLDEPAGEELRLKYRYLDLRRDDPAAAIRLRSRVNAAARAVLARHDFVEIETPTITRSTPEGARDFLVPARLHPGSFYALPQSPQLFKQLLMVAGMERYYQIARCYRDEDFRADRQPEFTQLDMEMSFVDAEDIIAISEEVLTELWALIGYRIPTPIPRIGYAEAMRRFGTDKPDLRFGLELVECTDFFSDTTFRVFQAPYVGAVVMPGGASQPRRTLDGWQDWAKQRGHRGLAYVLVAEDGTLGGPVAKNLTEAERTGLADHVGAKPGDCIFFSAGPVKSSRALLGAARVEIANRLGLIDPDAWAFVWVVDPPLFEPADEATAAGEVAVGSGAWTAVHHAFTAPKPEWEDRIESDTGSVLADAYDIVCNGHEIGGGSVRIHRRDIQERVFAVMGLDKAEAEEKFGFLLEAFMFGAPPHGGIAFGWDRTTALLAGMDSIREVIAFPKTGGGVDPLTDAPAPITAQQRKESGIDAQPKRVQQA
Type: functional
Design: scale not given: in the data most compounds retested in dose-response had high values

SMILES | Percent Effect [%]
Cc1cnc(C(=O)N2CCc3ncnc(C)c3CC2)cn1 | 0.251
CN(Cc1ccco1)C(=O)CN1CCCC(Cn2cncn2)C1 (centres undefined) | -1.04
O=C(c1cnco1)N1C[C@@H]2CC[C@H](Oc3ccccc3F)[C@@H]2C1 | -1.03
CC(CN1CCN(C)CC1)NC(=O)c1cc(Cl)c2c(c1)OCO2 (centres undefined) | 3.29
CN(C)C(=O)CS(=O)(=O)Cc1cc(Cl)c2c(c1)OCCCO2 | 4.36
O=C1CC[C@H]2[C@H](CCN2C(=O)C2CCCO2)N1CCN1CCCC1 (some centres undefined) | -1.39
CSCCCN1CC[C@@H](NC(=O)c2cnccn2)[C@H](O)C1 | -0.39
O=C(NCCS(=O)(=O)N1CCc2ccccc21)c1c(O)cc(F)cc1F | -2.88
Cc1csc(CN2CC[C@H]3C[C@H](c4nnc(C)[nH]4)O[C@@H]3C2)n1 | 1.94
CN1CCN(Cc2cn3c(n2)CN(C(=O)N2CCOCC2)CC3)CC1 | 5.44
Cc1cnc2n(c1=O)C(CC(=O)NCc1cc(-c3cccs3)on1)CS2 (centres undefined) | 1.62
CC(C)C(C)NC(=O)Nc1ccc(CS(C)(=O)=O)cc1 (centres undefined) | 3.12
NCc1cn(-c2ccccc2C(=O)NCc2cccc(Cl)c2)cn1 | -0.574
COC(=O)CC(c1ccc(OC)c(OC)c1)c1oc(C)cc(=O)c1O (centres undefined) | -0.938
Cc1nn(C)c(C)c1C1CCCN1Cc1nc(C2CC2)no1 (centres undefined) | -10.2
O=C(Cc1ccccn1)N1CCN(C(=O)c2cccc3[nH]ncc23)CC1 | -2.75
CCc1nnc(CNCC2CCCN2c2cccnn2)o1 (centres undefined) | -1.12
Cc1ccc(-c2nc(CN3CCc4nn(C)c(=O)cc4C3)co2)cc1 | 40.1
COCC1CC2(CCN(C(=O)c3cc(C)oc3C)CC2)CN1C(C)C (centres undefined) | -2.27
